Inconclusive results are not listed. A number with no mark means an inactive call. Calls of active or inactive are those of the source. Calls come from the whole dose curve; as a rule, active = well fitted activation curve with a large enough effect in the repeat runs; inconclusive = weak or mixed curves, or effect the other way; inactive = no such curve, though single readings can be large or run the other way.
Experiment: qHTS assay to identify small molecule agonists of the retinoic acid receptor (RAR) signaling pathway (AID 1159553)
Conditions: C3RL4 RARE luciferase reporter, agonist, 6 h; series mostly up to 73.3 µM; activation: at the top concentration
Source text: National Center for Advancing Translational Sciences [NCATS] NIH Chemical Genomics Center [NCGC] U.S. Environmental Protection Agency [EPA] National Institutes of Environmental Health Sciences [NIEHS] National Toxicology Program [NTP] Assay overview: All-trans Retinoic acid (atRA) is the potent natural metabolite of retinol and plays an important role in normal embryonic development and maintenance of cellular phenotype in adult animals. atRA is the activating ligand for the retinoic acid receptors (RARs) which form heterodimers with retinoid X receptors (RXRs) on the retinoic acid response element (RARE). Through activation of the RAR/RXRs nuclear receptors, atRA regulates the transcription of a large number of protein-coding genes and regulatory RNAs. Intracellular levels of atRA are controlled by the retinol signaling pathway (RSP) that regulates the biosynthesis and catabolism of atRA to maintain physiological levels. Chemicals that interfere with the RSP can cause abnormal intracellular levels of atRA and therefore are potential developmental toxicants. To assess compounds for the potential adverse effect on embryonic development through interfering with retinol signaling, a cell-based RARE luciferase reporter gene assay was used. C3RL4 cell line (OARSA/CFSAN/FDA, Laurel, MD) was used to screen Tox21 10K compound library for identifying activators of the RSP.
Assay Protocol Summary: C3RL4 cells were seeded at 1,000/well in 5 uL of assay medium into white solid 1,536-well tissue culture plates (Greiner Bio-One North America Inc. Monroe, NC) using a Multidrop Combi (Thermo Scientific, Waltham, MA) dispenser. After incubation at 37 C and 5% CO2 for an overnight, 23 nL of compounds dissolved in DMSO, positive control or DMSO only were transferred by a Pintool station (Kalypsys, San Diego, CA). After 6 hr incubation at 37 C and 5% CO2, 5 uL of Amplite Luciferase reagent (AAT Bioquest Inc. Sunnyvale, CA) was added to each assay plate using a Flying Reagent Dispenser (FRD) (Aurora Discovery, San Diego, CA). Luminescence was quantified on a ViewLux plate reader (PerkinElmer, Waltham, MA) after 30 min incubation at room temperature.
% is set by controls: 0 for no effect and ±100 for the full control effect.

SMILES | activation | Potency
CCOC(=O)NC(C)(C)Cc1ccc(Cl)cc1 | -0.219% | 
CCCOC(=O)c1cncn1C(C)c1ccccc1 (stereo not given) | 0.139% | 
Cc1ccc(Cl)c(O)c1 | -1.19% | 
O=C(O)C(F)(F)C(F)(F)C(F)(F)C(F)(F)C(F)(F)C(F)(F)F | -0.306% | 
CC1N=C(N)OC1c1ccccc1 (stereo not given) | 7.62% | 
c1ccc2c(c1)CCNC2 | -2.43% [at 94.8 µM] | 
O=C(Cl)c1ccccc1 | -1.79% [at 94.8 µM] | 
CCCCCCCC(=O)Cl | -1.82% [at 94.8 µM] | 
CCC(C(N)=O)N1CCCC1=O (stereo not given) | -0.509% | 
C#CCOC(=O)/C=C(C)/C=C/CC(C)CCCC(C)C (stereo not given) | 0.427% | 
O=C(Cl)CCl | -1.28% [at 94.8 µM] | 
CCOP(=S)(OCC)SCCl | 2.63% | 
C=CCC1(C(C)CC)C(=O)NC(=O)NC1=O (stereo not given) | 1.3% | 
CC(C)[C@]12CC(=O)[C@H](C)[C@H]1C2 | 0.0166% | 
Nc1c(Cl)c(F)nc(OCC(=O)O)c1Cl | -3.37% | 
C[C@]12C=CC(=O)C=C1CC[C@@H]1[C@@H]2CC[C@@]2(C)[C@H]1CC[C@]2(C)O | -5.87% | 
N[C@@H]1C[C@H]1c1ccccc1 | 7.54% | 
CCSC(=O)Cl | 0.169% [at 94.8 µM] | 
CCCOC(=O)Cc1ccc(OCC(=O)N(CC)CC)c(OC)c1 | 0.941% | 
Cc1ccc2cc(C)ccc2c1 | 11.8% | 

SMILES | activation | Potency
C=C(C)[C@H]1CN[C@H](C(=O)O)[C@H]1CC(=O)O | 0.225% | 
COc1ccc(CN2CCNCC2)c(OC)c1OC | 1.17% | 
CC(Cl)(Cl)Cl | -1.24% | 
CCCCCCC1CCOC1=O (stereo not given) | 0.693% | 
O=C(O)C(Cl)Br (stereo not given) | 0.175% [at 94.8 µM] | 
CCCCCCC(=O)CCCCCC/C=C/C[C@@H](O)[C@H](O)[C@@](N)(CO)C(=O)O | -1.22% [at 34.3 µM] | 
CC[C@H](N)c1ccccc1 | -0.682% | 
CC(=NC#N)N(C)Cc1ccc(Cl)nc1 | 0.667% | 
CCC(C)(C#N)N=NC(C)(C#N)CC (stereo not given) | -0.413% | 
CCCC(C)C1(CC)C(=O)N=C(S)NC1=O (stereo not given) | 0.478% | 
CC(O)CCl (stereo not given) | -0.824% | 
CC(C)C(C)(N)C#N (stereo not given) | -3.67% | 
CN(CCO)CCO | 0.822% [at 94.8 µM] | 
COc1ccc2c(C(=O)c3ccc(Cl)cc3)c(C)n(CC(=O)O)c2c1 | 0.537% | 
CC(C)[N+](C)(CCC(C(N)=O)(c1ccccc1)c1ccccc1)C(C)C | -0.438% | 
O=CCCl | 2.43% | 
OP(O)c1ccccc1 | 0.801% [at 94.8 µM] | 
ClC1=C(Cl)C2(Cl)C(CBr)CC1(Cl)C2(Cl)Cl (stereo not given) |  | inactive
O=c1[nH]c2ccccc2n1C1CCNCC1 | -5.64% | 
CCNP(=S)(OC)O/C(C)=C/C(=O)OC(C)C (stereo not given) | 2.88% | 
